For some of these results: Measured potencies and affinities stand elsewhere. The source made the active and inactive calls. Unless noted, no rule for the calls is given here.
What was measured:
[1] = antimalarial activity against Dd2 strain (AID 2302;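 active = growth inhibition above 50% at the single 2 µM test dose, taken to imply half-maximal potency below 2 µM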;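 also: 0% = DMSO untreated growth and 100% = chloroquine plus artemisinin killed control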); details: P. falciparum Dd2 in RBCs, LDH growth readout, 72 h; at 2 µM; active compounds read high
[2] = HepG2 cytotoxicity, primary screen, cytotoxicity control for P. falciparum antimalarial project, cell-based, ATP luminescence (AID 2303;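 active = inhibition above 50%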;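 also: 0% = DMSO wells and 100% = digitonin-killed cells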); details: HepG2 viability, 24-48 h, at 10 µM, active compounds read high
[3] = target: L-lactate dehydrogenase (Plasmodium falciparum (isolate CDC / Honduras)) (UniProt Q27743); test: PfLDH activity inhibition – cell lysate, 3D7 strain, counter-screen for P. falciparum growth inhibition project (AID 2304);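 also: 0% = vehicle and 100% = reference inhibitor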; details: P. falciparum 3D7 crude extract, LDH APAD/NBT absorbance; at 2 µM; active compounds read high
[4] = inhibition of 3D7 malaria parasite growth – strain 3D7 (AID 2306);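 also: 0% = DMSO wells and 100% = chloroquine plus artemisinin control wells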; details: P. falciparum 3D7 erythrocytic growth, LDH absorbance, 72 h; at 2 µM; active compounds read high
[5] = target: Calcium-dependent protein kinase 1 (Plasmodium falciparum (isolate 3D7)) (UniProt P62344); test: PfCDPK1 kinase inhibitors, biochemical, TCAMS library (AID 1159585; cut-off not given, nearly all actives have IC50 up to about 0.98 µM;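 also: inhibitors leave more ATP so luminescence rises with inhibition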); details: recombinant PfCDPK1, Kinase-Glo ATP depletion luminescence
[6] = target: Plasmodium falciparum protein kinase 6 (PK6, PF3D7_1337100) (UniProt Q8IDW1); test: PfPK6 kinase inhibitors, biochemical, TCAMS library (AID 1159586); details: recombinant PfPK6, Kinase-Glo ATP depletion luminescence
[7] = target: Protein kinase 7 (PK7), Plasmodium falciparum 3D7 (PF3D7_0213400) (UniProt Q7YTF7); test: inhibition of Plasmodium PK7 catalytic activity – biochemical, TCAMS antimalarial set, Kinase-Glo luminescence (AID 1159587); details: recombinant PfPK7, Kinase-Glo ATP depletion luminescence
[8] = target: Calcium-dependent protein kinase 4 (Plasmodium falciparum (isolate 3D7)) (UniProt Q8IBS5); test: PfCDPK4 kinase inhibitors, biochemical, TCAMS library (AID 1159588; cut-off not given, nearly all actives have IC50 up to about 0.91 µM); details: recombinant PfCDPK4, Kinase-Glo ATP depletion luminescence
Chain of Calcium-dependent protein kinase 4 (Plasmodium falciparum (isolate 3D7)) (Q8IBS5 whole entry, looked up): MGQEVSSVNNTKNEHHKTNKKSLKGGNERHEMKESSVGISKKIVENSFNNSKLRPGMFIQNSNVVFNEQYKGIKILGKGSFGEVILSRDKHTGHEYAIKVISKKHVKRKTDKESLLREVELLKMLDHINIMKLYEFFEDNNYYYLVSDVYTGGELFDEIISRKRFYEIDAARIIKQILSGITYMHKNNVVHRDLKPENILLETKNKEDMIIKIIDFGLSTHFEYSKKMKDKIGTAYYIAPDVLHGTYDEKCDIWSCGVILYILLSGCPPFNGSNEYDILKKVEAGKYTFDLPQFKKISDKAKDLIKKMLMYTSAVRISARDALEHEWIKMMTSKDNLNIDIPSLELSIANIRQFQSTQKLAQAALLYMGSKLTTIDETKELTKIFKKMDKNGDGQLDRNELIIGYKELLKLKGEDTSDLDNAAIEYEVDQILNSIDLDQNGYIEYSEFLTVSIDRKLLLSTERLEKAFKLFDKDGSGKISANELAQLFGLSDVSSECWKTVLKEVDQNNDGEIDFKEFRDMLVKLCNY

Chain of Protein kinase 7 (PK7), Plasmodium falciparum 3D7 (PF3D7_0213400) (Q7YTF7 1-343): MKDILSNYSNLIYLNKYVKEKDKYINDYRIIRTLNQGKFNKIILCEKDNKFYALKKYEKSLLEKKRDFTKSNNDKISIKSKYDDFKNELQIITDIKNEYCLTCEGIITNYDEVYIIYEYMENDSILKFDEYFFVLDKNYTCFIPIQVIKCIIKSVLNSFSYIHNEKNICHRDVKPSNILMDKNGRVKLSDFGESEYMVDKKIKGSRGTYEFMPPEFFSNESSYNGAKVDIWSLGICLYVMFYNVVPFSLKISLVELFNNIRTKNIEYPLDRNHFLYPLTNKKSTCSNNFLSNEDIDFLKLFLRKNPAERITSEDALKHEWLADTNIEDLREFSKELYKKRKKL
Chain of Calcium-dependent protein kinase 1 (Plasmodium falciparum (isolate 3D7)) (P62344 whole entry, looked up): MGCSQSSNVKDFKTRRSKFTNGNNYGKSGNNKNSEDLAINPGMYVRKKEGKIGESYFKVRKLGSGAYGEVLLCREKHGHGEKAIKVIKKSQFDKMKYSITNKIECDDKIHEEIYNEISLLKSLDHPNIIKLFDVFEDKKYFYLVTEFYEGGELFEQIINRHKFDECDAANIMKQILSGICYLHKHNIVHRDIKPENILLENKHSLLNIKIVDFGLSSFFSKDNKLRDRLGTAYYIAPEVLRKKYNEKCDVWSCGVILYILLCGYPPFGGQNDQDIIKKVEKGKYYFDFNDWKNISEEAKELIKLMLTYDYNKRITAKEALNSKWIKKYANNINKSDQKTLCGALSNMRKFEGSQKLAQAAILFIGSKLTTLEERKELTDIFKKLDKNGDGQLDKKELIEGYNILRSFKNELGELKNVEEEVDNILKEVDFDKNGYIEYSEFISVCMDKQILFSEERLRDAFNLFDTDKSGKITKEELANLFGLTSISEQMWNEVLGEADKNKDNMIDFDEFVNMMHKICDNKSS
Chain of Plasmodium falciparum protein kinase 6 (PK6, PF3D7_1337100) (Q8IDW1 1-305): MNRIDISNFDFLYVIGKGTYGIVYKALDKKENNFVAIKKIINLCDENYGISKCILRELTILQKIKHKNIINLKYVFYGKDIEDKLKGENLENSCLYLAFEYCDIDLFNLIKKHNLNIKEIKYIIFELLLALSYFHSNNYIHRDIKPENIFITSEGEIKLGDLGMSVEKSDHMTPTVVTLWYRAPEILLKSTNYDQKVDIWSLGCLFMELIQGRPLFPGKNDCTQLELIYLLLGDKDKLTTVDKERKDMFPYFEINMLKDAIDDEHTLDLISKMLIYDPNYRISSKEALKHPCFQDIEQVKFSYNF
Chain of L-lactate dehydrogenase (Plasmodium falciparum (isolate CDC / Honduras)) (Q27743 whole entry, looked up): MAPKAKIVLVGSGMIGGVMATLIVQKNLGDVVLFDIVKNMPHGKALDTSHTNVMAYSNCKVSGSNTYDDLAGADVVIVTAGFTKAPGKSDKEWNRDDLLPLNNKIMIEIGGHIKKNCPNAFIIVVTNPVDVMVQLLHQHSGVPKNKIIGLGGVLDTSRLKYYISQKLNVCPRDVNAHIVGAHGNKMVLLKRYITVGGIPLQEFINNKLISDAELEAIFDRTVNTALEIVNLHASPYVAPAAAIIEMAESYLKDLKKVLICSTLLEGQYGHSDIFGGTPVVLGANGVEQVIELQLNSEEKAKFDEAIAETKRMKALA

OC(CNc1ccnc(Nc2cccc(OCCCN3CCOCC3)c2)n1)c1ccccc1 (centres undefined)
active: growth inhibition [4] 97%
inactive: growth inhibition [1] 25% | inhibition [2] 48% | inhibition [3] -4% | outcome [5] | outcome [6] | outcome [7] | outcome [8]

Fc1cc(Cl)ccc1Nc1ccnc(Nc2ccc3cn[nH]c3c2)n1
inactive: inhibition [2] 8% | inhibition [3] -3% | outcome [5] | outcome [6] | outcome [7] | outcome [8]
active: growth inhibition [1] 56% | growth inhibition [4] 97%

COCC(C)n1c(SCC(=O)Nc2cc(C(F)(F)F)ccc2Cl)nc2ccccc2c1=O (centres undefined)
active: growth inhibition [1] 96% | growth inhibition [4] 97%
inactive: inhibition [2] 3% | inhibition [3] 6% | outcome [5] | outcome [6] | outcome [7] | outcome [8]

COc1c(F)ccc2ncc(Cl)c(CCN3CCC(NCc4ccc5c(n4)NC(=O)CS5)CC3)c12
active: growth inhibition [4] 98%
inactive: growth inhibition [1] 29% | inhibition [2] 30% | inhibition [3] 2% | outcome [5] | outcome [6] | outcome [7] | outcome [8]

CC(CO)(CO)NCc1cc2c3ccccc3c(CNC(C)(CO)CO)cc2c2ccccc12
inactive: inhibition [2] 40% | inhibition [3] 3% | outcome [5] | outcome [6] | outcome [7] | outcome [8]
active: growth inhibition [1] 98% | growth inhibition [4] 96%

CC(C)c1ccc(CN2CCC(NC(=O)c3ccc(-c4cccc(Cl)c4)s3)CC2)cc1
inactive: growth inhibition [1] 6% | inhibition [3] 3% | outcome [5] | outcome [6] | outcome [7] | outcome [8]
active: inhibition [2] 50% | growth inhibition [4] 82%

CCN1CCN(CCNc2c3ccccc3nc3ccccc23)CC1
inactive: growth inhibition [1] 8% | inhibition [2] 45% | inhibition [3] 0% | outcome [5] | outcome [6] | outcome [7] | outcome [8]
active: growth inhibition [4] 93%

Cc1cccc2[nH]c(-c3cccc(-c4ccc(NC(=O)c5cnc[nH]5)cc4)c3)nc12
inactive: growth inhibition [1] 48% | inhibition [2] 8% | inhibition [3] 3% | outcome [5] | outcome [6] | outcome [7] | outcome [8]
active: growth inhibition [4] 101%

CC1CN(Cc2csc(Nc3ccccc3)n2)CC(C)O1 (centres undefined)
inactive: inhibition [2] 4% | inhibition [3] 0% | outcome [5] | outcome [6] | outcome [7] | outcome [8]
active: growth inhibition [1] 81% | growth inhibition [4] 91%

Cc1nc2nc(N)nc(N)c2c(C)c1Cc1cccc(C(F)(F)F)c1
inactive: growth inhibition [1] 23% | inhibition [3] -2% | outcome [5] | outcome [6] | outcome [7] | outcome [8]
active: inhibition [2] 65% | growth inhibition [4] 89%

C[C@H](Cc1ccc(OCCCCOc2ccc(C[C@@H](C)NC[C@H](O)c3cccc(Cl)c3)cc2)cc1)NC[C@H](O)c1cccc(Cl)c1
inactive: inhibition [3] 7% | outcome [5] | outcome [6] | outcome [7] | outcome [8]
active: growth inhibition [1] 92% | inhibition [2] 68% | growth inhibition [4] 100%

COc1ccc(-c2cc3ncn(CC(=O)N4CCN(c5cccc(OC)c5)CC4)c(=O)c3s2)cc1
active: growth inhibition [4] 84%
inactive: growth inhibition [1] 26% | inhibition [2] 49% | inhibition [3] -7% | outcome [5] | outcome [6] | outcome [7] | outcome [8]

CCCNC(=O)Nc1ccc(N(C)c2ccnc(NC3CC3)n2)cc1
inactive: inhibition [2] 28% | inhibition [3] -2% | outcome [5] | outcome [6] | outcome [7] | outcome [8]
active: growth inhibition [1] 88% | growth inhibition [4] 100%

Nc1ncc(-c2ccsc2)c2ccc(-c3ccc4cn[nH]c4c3)cc12
active: growth inhibition [4] 95%
inactive: growth inhibition [1] 41% | inhibition [2] 18% | inhibition [3] 6% | outcome [5] | outcome [6] | outcome [7] | outcome [8]

CCc1ccc(CN2CCC(CNC(=O)c3cc(-c4cccc(C(F)(F)F)c4)cs3)C2)cc1 (centres undefined)
active: growth inhibition [4] 97%
inactive: growth inhibition [1] 48% | inhibition [2] 45% | inhibition [3] 2% | outcome [5] | outcome [6] | outcome [7] | outcome [8]

O=C(NCC1CCC(C(=O)NC2CCCc3ccccc32)CC1)c1ccc(O)c(-c2cccc([N+](=O)[O-])c2)c1 (centres undefined)
active: growth inhibition [1] 97% | growth inhibition [4] 99%
inactive: inhibition [2] 2% | inhibition [3] -2% | outcome [5] | outcome [6] | outcome [7] | outcome [8]

COc1ccc2nccc([C@@H](O)CN3CCC(NC(=O)Cc4ccc(Br)c5ccccc45)CC3)c2c1
active: growth inhibition [4] 98%
inactive: growth inhibition [1] 40% | inhibition [2] 10% | inhibition [3] -2% | outcome [5] | outcome [6] | outcome [7] | outcome [8]

COc1cc2nccc(Nc3cc(C)cc(O)c3)c2cc1OC
active: growth inhibition [4] 97%
inactive: growth inhibition [1] -2% | inhibition [2] -6% | inhibition [3] 0% | outcome [5] | outcome [6] | outcome [7] | outcome [8]

COc1cc2c(cc1OCCN1CCC(N3CCCCC3)CC1)N(C(=O)/C=C/c1ccccc1Cl)CC2
inactive: growth inhibition [1] 41% | inhibition [2] 36% | inhibition [3] -1% | outcome [5] | outcome [6] | outcome [7] | outcome [8]
active: growth inhibition [4] 102%

Cc1nn(-c2cccc(C(F)(F)F)c2)c2sc(C(=O)NC3CCN(C(C)C)CC3)cc12
inactive: growth inhibition [1] 20% | inhibition [3] -4% | outcome [5] | outcome [6] | outcome [7] | outcome [8]
active: inhibition [2] 98% | growth inhibition [4] 94%

CCCCCCc1cc(OC)c(OC)cc1C(C)Nc1ccnc2cc(Cl)ccc12 (centres undefined)
active: growth inhibition [1] 79% | growth inhibition [4] 95%
inactive: inhibition [2] 6% | inhibition [3] -4% | outcome [5] | outcome [6] | outcome [7] | outcome [8]

CCN1CCC(N2CCC(C(=O)Nc3cccc(-c4cccc(Cl)c4)c3)CC2)CC1
inactive: inhibition [3] -1% | outcome [5] | outcome [6] | outcome [7] | outcome [8]
active: growth inhibition [1] 82% | inhibition [2] 54% | growth inhibition [4] 91%

c1cc(CNCCN2CCNCC2)cc(-c2ccc(-c3nc4ccccc4[nH]3)cc2)c1
inactive: growth inhibition [1] 11% | inhibition [2] 3% | inhibition [3] -3% | outcome [5] | outcome [6] | outcome [7] | outcome [8]
active: growth inhibition [4] 98%

O=C(CCc1cccnc1)Nc1cccc(-c2ccc(-c3nc4ccc(C(F)(F)F)cc4[nH]3)s2)c1
active: growth inhibition [4] 89%
inactive: growth inhibition [1] 13% | inhibition [2] 35% | inhibition [3] 2% | outcome [5] | outcome [6] | outcome [7] | outcome [8]

Oc1cccc(CNCCCN(Cc2ccccc2)c2ccccc2)c1
inactive: inhibition [2] 7% | inhibition [3] -6% | outcome [5] | outcome [6] | outcome [7] | outcome [8]
active: growth inhibition [1] 97% | growth inhibition [4] 99%

Clc1cccc(Cl)c1CCNCC1CCN(CC2CCCCC2)CC1
inactive: inhibition [2] 39% | inhibition [3] -5% | outcome [5] | outcome [6] | outcome [7] | outcome [8]
active: growth inhibition [1] 94% | growth inhibition [4] 98%

Cc1nn(CC(C)C)c2sc(C(=O)Nc3nc(-c4ccccn4)cs3)cc12
inactive: inhibition [2] 29% | inhibition [3] 1% | outcome [5] | outcome [6] | outcome [7] | outcome [8]
active: growth inhibition [1] 67% | growth inhibition [4] 96%

COc1ccc2nc(N3CCN(C(=O)OC(C)(C)C)CC3)nc(NCCCc3ccccc3)c2c1
active: growth inhibition [1] 95% | growth inhibition [4] 102%
inactive: inhibition [2] 9% | inhibition [3] -2% | outcome [5] | outcome [6] | outcome [7] | outcome [8]

c1ccc(C(c2ccccc2)N2CCN(C(c3cccnc3)c3nnnn3C3CCCC3)CC2)cc1 (centres undefined)
active: growth inhibition [1] 59% | growth inhibition [4] 83%
inactive: inhibition [2] 4% | inhibition [3] 0% | outcome [5] | outcome [6] | outcome [7] | outcome [8]

CC1CN(CC(O)Cn2c3ccc(Br)cc3c3cc(Br)ccc32)CC(C)O1 (centres undefined)
active: growth inhibition [1] 100% | growth inhibition [4] 102%
inactive: inhibition [2] -1% | inhibition [3] 3% | outcome [5] | outcome [6] | outcome [7] | outcome [8]

O=C(Nc1ccc(N2CCNCC2)nc1)c1oc(-c2ccccc2)nc1C(F)(F)F
inactive: inhibition [2] 7% | inhibition [3] 0% | outcome [5] | outcome [6] | outcome [7] | outcome [8]
active: growth inhibition [1] 62% | growth inhibition [4] 100%

O=C(Nc1cccc(OC2CCN(Cc3ccccc3)CC2)c1)c1ccc([N+](=O)[O-])cc1
active: growth inhibition [4] 100%
inactive: growth inhibition [1] 2% | inhibition [2] 6% | inhibition [3] 3% | outcome [5] | outcome [6] | outcome [7] | outcome [8]

COc1ccccc1NC(=O)Nc1ccc(-c2ccc(-c3nc4c(C)cccc4[nH]3)s2)cc1
inactive: inhibition [3] 0% | outcome [5] | outcome [6] | outcome [7] | outcome [8]
active: growth inhibition [1] 99% | inhibition [2] 71% | growth inhibition [4] 100%

Cc1[nH]c2ccccc2c1C(=O)CSc1nn(-c2ccccc2)c(=S)s1
active: growth inhibition [1] 99% | growth inhibition [4] 100%
inactive: inhibition [2] -6% | inhibition [3] -1% | outcome [5] | outcome [6] | outcome [7] | outcome [8]

Cc1cc(=O)[nH]c(-n2nc(C)cc2NC(=O)CC(c2ccccc2)c2ccccc2)n1
inactive: inhibition [2] 42% | inhibition [3] 2% | outcome [5] | outcome [6] | outcome [7] | outcome [8]
active: growth inhibition [1] 62% | growth inhibition [4] 90%

CN(C)c1cccc(-c2cnc3ccc(NCc4cccc(Cl)c4)nn23)c1
active: growth inhibition [1] 98% | growth inhibition [4] 99%
inactive: inhibition [2] 11% | inhibition [3] -3% | outcome [5] | outcome [6] | outcome [7] | outcome [8]

COc1cccc(CN2CCN(C(c3ccccc3)c3ccccc3)CC2)c1O
inactive: inhibition [2] 6% | inhibition [3] 2% | outcome [5] | outcome [6] | outcome [7] | outcome [8]
active: growth inhibition [1] 98% | growth inhibition [4] 99%

CCNc1cc(C(=O)N[C@@H](Cc2cc(F)cc(F)c2)[C@H](O)CNCc2cccc(C(F)(F)F)c2)cc(N2CCCCS2(=O)=O)c1
inactive: inhibition [2] 1% | inhibition [3] -8% | outcome [5] | outcome [6] | outcome [7] | outcome [8]
active: growth inhibition [1] 80% | growth inhibition [4] 99%

Reference: PubChem BioAssay
